# Assay results as given in PubChem BioAssay.
# Active and inactive are the calls of the source.
# Columns and labels:
# [1] = target: Albumin (Bos taurus) (UniProt P02769); assay: bovine serum albumin binders on microarray, profiling panel, artefact control for SMM control protein annotation, biochemical, small-molecule microarray, Alexa647 label, 635/667 nm fluorescence (AID 1118); conditions: BSA-A647 binding, fluorescence 635 nm, higher = more signal;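 also: score merges 667 nm emission intensity and signal-to-noise per printed compound spot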
# [2] = small-molecule microarray binders of probe aXIP, primary screen, biochemical, NeuroSMM set, 635/667 nm fluorescence (AID 1119); conditions: higher = more signal, called active from +8 up or from −8 down;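 also: probe is the protein aXip251-270 applied at 1 µg/mL to compound-printed slides; binding of probe to printed compounds measured as 667 nm fluorescence plus signal to noise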
# [3] = small-molecule binders of probe aNOTCH3, primary screen, biochemical, small-molecule microarray, 635/667 nm fluorescence (AID 1120); conditions: higher = more signal;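 also: probe is a biotin-tagged antibody raised against NOTCH3 rather than NOTCH3 protein; score merges spot fluorescence near 667 nm with spot signal to noise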
# [4] = small-molecule binders of probe aNOTCH2, primary screen, biochemical, small-molecule microarray, 635/667 nm fluorescence (AID 1121); conditions: higher = more signal;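 also: score merges feature fluorescence read at 667 nm with its signal to noise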
# [5] = target: Carbonic anhydrase 2 (Homo sapiens) (UniProt P00918); assay: CAII small-molecule binders, profiling panel, biochemical, small-molecule microarray, Alexa647-labelled CAII (AID 1122); conditions: CAII-A647 binding fluorescence, higher = more signal
# [6] = COS7 lysate on small-molecule microarray, probe aHis, 635 nm (AID 1123); conditions: COS7 cell lysate, fluorescence, higher = more signal;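 also: z-score combines 667nm fluorescence intensity with signal-to-noise per printed compound spot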
# [7] = compound binding in COS7 lysate, probe aLAP1, primary screen, cell lysate, small-molecule microarray (AID 1124); conditions: probe aLAP1, fluorescence, higher = more signal;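 also: lysate comes from COS7 cells expressing LAP1 and is applied at 0.3 µg/mL; score merges spot fluorescence near 667 nm with signal-to-noise over triplicate slides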
# [8] = tested on: Sam68 (KHDRBS1); assay: Sam68 small-molecule binders, primary screen, biochemical, small-molecule microarray, 635 nm fluorescence (AID 1125); conditions: small-molecule microarray binding, higher = more signal;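 also: score merges 667 nm channel intensity with signal to noise over triplicate slides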
# [9] = tested on: Chordin-like protein 2 (CHRDL2); assay: CHRDL2 small-molecule binders, primary screen, biochemical, small-molecule microarray, 635 nm fluorescence (AID 1126); conditions: small-molecule microarray binding, fluorescence 635 nm; higher = more signal;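 also: printed compound slides probed with Chrdl2 protein at 4 µg/mL for 1 h at 4 C; score merges 667 nm emission intensity with signal to noise over three replicate slides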
# [10] = target: Concanavalin-A (Canavalia ensiformis) (UniProt P02866); assay: ConA small-molecule binders, primary screen, artefact control for SMM control protein annotation, biochemical, small-molecule microarray, Alexa647 label, 635 nm (AID 1127); conditions: ConA-A647 binding fluorescence, higher = more signal;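 also: z combines 667 nm emission intensity with signal-to-noise across three replicate slides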
# [11] = anti-His antibody binders, primary screen, artefact control for SMM control protein annotation, biochemical, small-molecule microarray, 635 nm fluorescence (AID 1128); conditions: anti-His Alexa647 antibody binding, higher = more signal;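 also: score merges feature fluorescence with signal-to-noise for each printed compound spot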
# [12] = tested on: Human papillomavirus type 1a E7 protein (residues 1-88); assay: HPV1a E7 small-molecule binders, primary screen, biochemical, small-molecule microarray, residues 1-88, 635 nm (AID 1129); conditions: small-molecule microarray binding, fluorescence 635 nm; higher = more signal
# [13] = target: Focal adhesion kinase 1 (Homo sapiens) (UniProt Q05397); assay: small-molecule microarray binders of FAK, primary screen, biochemical, 635/667 nm fluorescence, BSA, DTT (AID 1130); conditions: PTK2 binding, 635 nm fluorescence, higher = more signal;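 also: composite of spot emission at 667 nm and signal to noise over triplicate slides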
# [14] = tested on: Fibrinogen (Alexa647-labelled); assay: fibrinogen binders on compound microarrays, profiling panel, artefact control for SMM control-protein annotation, biochemical, small-molecule microarray, 635/667 nm fluorescence (AID 1131); conditions: fibrinogen-A647 binding fluorescence, higher = more signal;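 also: z-score merges 667 nm fluorescence with per-spot signal-to-noise over triplicate slides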
# [15] = target: Follistatin (Homo sapiens) (UniProt P19883); assay: follistatin binders on small-molecule microarrays, primary screen, biochemical, small-molecule microarray, 635/667 nm fluorescence (AID 1132); conditions: FST binding, 635 nm fluorescence, higher = more signal
# [16] = target: Fibroblast growth factor 2 (Homo sapiens) (UniProt P09038); assay: FGF2 binders on small-molecule microarrays, primary screen, biochemical, small-molecule microarray, 635/667 nm fluorescence (AID 1133); conditions: small-molecule microarray binding, FGF2, fluorescence 635/667; higher = more signal
# [17] = mitochondrial membrane potential change in A549 cells, profiling panel, cell-based, JC-1 fluorescence, basal, 24 h, 100 nL (AID 1138); conditions: higher = more signal;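 also: A549 lung adenocarcinoma cells under basal conditions with no added stimulus; test concentration not given here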
# [18] = tested on: Lefty1; assay: Lefty1 binders on small-molecule microarrays, primary screen, biochemical, small-molecule microarray, 635/667 nm fluorescence (AID 1139); conditions: small-molecule microarray binding, fluorescence 635/667; higher = more signal
# [19] = tested on: wheat germ agglutinin (Triticum aestivum), Alexa647-labelled; assay: wheat germ agglutinin binders on compound microarrays, profiling panel, artefact control for SMM control-protein annotation, biochemical, small-molecule microarray, 635/667 nm fluorescence (AID 1140); conditions: WGA-A647 binding, 635 nm fluorescence, higher = more signal;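 also: score merges 667 nm feature emission with signal to noise over triplicate slides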
# [20] = target: Luciferin 4-monooxygenase (Photinus pyralis) (UniProt P08659); assay: firefly luciferase enzyme inhibitors, primary screen, biochemical, luminescence, purified enzyme, 2006 set (AID 1141); conditions: SteadyGlo luminescence, 30 min, higher = more signal, called active from +8 up or from −8 down;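 also: cell-free assay with purified firefly luciferase at 100 ng per well in PBS; test concentration not given here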
# Sequence of Luciferin 4-monooxygenase (Photinus pyralis) (P08659 whole entry, looked up): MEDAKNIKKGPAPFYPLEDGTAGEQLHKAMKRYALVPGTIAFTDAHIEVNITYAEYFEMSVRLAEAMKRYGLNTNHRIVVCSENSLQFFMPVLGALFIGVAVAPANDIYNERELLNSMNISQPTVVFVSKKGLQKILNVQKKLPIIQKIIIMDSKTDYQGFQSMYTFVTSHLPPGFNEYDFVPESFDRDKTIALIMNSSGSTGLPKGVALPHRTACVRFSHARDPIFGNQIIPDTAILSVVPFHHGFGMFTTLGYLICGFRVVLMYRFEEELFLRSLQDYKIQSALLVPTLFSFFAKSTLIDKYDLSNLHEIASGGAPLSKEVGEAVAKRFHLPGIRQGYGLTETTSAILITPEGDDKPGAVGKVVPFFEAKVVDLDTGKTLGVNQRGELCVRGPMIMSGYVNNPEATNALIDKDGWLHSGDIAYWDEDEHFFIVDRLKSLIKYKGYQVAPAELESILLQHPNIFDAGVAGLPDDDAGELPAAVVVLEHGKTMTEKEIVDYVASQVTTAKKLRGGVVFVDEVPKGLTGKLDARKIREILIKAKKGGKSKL
# Sequence of Fibroblast growth factor 2 (Homo sapiens) (P09038 whole entry, looked up): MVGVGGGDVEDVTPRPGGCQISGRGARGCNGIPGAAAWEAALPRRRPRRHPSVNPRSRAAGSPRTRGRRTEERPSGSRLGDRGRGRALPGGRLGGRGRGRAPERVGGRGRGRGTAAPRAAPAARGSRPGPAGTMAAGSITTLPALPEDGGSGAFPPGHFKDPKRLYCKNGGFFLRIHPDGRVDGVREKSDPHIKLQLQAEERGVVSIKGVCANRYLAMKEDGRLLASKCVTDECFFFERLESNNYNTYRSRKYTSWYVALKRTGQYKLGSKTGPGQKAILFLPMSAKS
# Sequence of Focal adhesion kinase 1 (Homo sapiens) (Q05397 whole entry, looked up): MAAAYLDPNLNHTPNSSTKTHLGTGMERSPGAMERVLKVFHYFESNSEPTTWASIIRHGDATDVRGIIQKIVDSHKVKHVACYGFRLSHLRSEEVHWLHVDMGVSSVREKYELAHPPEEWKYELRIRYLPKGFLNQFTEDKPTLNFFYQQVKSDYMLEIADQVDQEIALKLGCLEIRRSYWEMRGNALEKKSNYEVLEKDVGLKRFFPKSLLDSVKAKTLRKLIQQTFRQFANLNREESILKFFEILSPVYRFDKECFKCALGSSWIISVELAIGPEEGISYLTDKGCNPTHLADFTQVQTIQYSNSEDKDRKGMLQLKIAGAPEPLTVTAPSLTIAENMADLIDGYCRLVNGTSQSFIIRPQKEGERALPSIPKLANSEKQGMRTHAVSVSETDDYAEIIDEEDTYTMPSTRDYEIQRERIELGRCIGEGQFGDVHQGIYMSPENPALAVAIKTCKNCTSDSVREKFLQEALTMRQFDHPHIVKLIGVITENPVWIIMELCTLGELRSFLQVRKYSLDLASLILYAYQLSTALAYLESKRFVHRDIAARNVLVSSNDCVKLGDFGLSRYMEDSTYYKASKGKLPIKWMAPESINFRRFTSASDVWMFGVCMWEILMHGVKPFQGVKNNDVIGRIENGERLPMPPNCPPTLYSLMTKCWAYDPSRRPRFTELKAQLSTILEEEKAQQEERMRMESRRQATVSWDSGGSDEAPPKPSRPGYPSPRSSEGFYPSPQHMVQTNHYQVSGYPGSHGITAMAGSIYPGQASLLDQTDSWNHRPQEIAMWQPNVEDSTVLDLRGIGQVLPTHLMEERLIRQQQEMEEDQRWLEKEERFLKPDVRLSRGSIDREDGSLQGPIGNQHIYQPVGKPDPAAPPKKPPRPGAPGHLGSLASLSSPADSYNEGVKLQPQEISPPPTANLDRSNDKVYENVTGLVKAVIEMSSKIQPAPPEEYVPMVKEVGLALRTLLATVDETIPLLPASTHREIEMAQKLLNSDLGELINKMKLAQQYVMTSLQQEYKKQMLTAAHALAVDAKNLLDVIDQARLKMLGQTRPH
# Sequence of Concanavalin-A (Canavalia ensiformis) (P02866 whole entry, looked up): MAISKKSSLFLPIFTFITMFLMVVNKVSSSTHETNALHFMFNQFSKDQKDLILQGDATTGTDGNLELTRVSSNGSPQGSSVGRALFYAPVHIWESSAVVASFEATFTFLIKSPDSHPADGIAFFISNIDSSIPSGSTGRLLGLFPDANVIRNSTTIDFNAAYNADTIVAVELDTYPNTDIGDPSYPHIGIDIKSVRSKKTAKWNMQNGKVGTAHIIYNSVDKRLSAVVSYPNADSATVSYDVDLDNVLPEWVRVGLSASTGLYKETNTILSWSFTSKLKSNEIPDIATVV
# Sequence of Albumin (Bos taurus) (P02769 whole entry, looked up): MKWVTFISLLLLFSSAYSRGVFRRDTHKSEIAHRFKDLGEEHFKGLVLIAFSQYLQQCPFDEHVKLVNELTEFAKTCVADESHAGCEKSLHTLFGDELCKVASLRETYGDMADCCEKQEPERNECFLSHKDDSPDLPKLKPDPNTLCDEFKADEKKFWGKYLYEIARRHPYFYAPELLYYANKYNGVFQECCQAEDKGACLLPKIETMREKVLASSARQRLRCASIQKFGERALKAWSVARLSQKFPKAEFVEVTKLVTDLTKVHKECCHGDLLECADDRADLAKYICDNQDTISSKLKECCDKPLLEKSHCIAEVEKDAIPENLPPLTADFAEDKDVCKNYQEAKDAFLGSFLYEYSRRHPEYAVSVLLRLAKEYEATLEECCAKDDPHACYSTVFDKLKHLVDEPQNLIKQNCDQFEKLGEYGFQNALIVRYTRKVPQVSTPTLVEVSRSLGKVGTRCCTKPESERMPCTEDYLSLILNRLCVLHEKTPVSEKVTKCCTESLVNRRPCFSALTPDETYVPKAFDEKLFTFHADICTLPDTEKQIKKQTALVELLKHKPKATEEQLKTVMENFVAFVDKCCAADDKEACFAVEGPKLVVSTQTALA
# Sequence of Follistatin (Homo sapiens) (P19883 whole entry, looked up): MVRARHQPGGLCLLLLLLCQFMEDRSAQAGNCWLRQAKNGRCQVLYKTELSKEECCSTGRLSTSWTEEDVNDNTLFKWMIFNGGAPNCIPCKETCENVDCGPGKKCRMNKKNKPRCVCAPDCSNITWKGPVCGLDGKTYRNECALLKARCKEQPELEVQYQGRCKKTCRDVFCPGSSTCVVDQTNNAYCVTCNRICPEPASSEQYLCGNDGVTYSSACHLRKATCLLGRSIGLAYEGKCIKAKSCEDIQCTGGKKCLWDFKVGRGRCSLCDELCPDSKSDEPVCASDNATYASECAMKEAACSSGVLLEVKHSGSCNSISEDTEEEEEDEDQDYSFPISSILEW
SMILES,composite z-score [1],composite Z-score [2],composite z-score [3],composite z-score [4],composite z-score [5],composite z-score [6],composite z-score [7],composite z-score [8],composite z-score [9],composite z-score [10],composite z-score [11],composite z-score [12],composite z-score [13],composite z-score [14],composite z-score [15],composite z-score [16],z-score [17],composite z-score [18],composite z-score [19],z-score [20]
COc1cc2c(cc1OC)CN(C(=O)[C@@H]1[C@H]3C(=O)O[C@H](c4ccccc4)[C@H](c4ccccc4)N3[C@H](c3ccccc3OCCO)[C@@]13C(=O)Nc1ccc(C#CCCO)cc13)CC2,0.641,0.252 (inactive),0.0556,-0.0878,0.402,1.88,0.681,1.29,0.352,1.14,1.94,1.15,0.222,0.966,1.27,0.409,-0.426,0.904,0.988,-0.785 (inactive)
OCCCC1=CC(c2cccs2)N(Cc2cc3c(cc2Br)OCO3)CC1 (stereo not given),0.252,0.027 (inactive),-0.0044,-0.147,0.509,0.713,0.242,0.242,-0.0561,0.795,0.992,0.213,0.585,0.772,0.333,0.076,1.39,0.433,0.929,-0.0407 (inactive)
O=C(CS)NCCCCCCNC(=O)[C@@H]1C[C@@H]2C(=O)N[C@@H](Cc3ccccc3)C(=O)N2[C@@H]1c1cccc(OCCO)c1,-0.623,0.439 (inactive),0.169,-0.0248,0.567,2.28,-0.488,1.29,0.892,1.15,3.09,1.23,0.385,0.54,1.33,1.76,-0.714,0.823,0.1,-1.09 (inactive)
CCS[C@H]1[C@@H](C(=O)O)[C@H](c2ccc(C)cc2)N(S(=O)(=O)c2ccc(C)cc2)[C@@H]1CC,0.804,-0.0164 (inactive),0.372,0.0431,0.519,1.77,0.5,1.32,-0.467,0.615,1.12,1.24,0.353,0.715,0.714,-0.0028,-0.223,-0.0097,0.652,1.16 (inactive)
CC(C)N1C(=O)C[C@@](C(=O)NCC(F)(F)F)(c2ccc([N+](=O)[O-])cc2)[C@H]1c1ccc(CO)cc1,0.0344,0.447 (inactive),-0.0636,-0.173,0.662,1.22,-0.0253,0.933,-0.035,0.688,-0.203,0.38,0.611,0.0938,0.409,-0.432,-0.279,0.343,0.351,1.58 (inactive)
CC(=O)NCCCC[C@@H]1NC(=O)[C@H]2C[C@@H](C(=O)NCCCCCCNC(=O)CS)[C@@H](c3ccc(O)cc3)N2C1=O,-1.4,0.239 (inactive),-0.216,-0.185,0.727,2.68,0.0073,0.0719,-0.205,-0.366,2.48,0.432,0.458,-0.397,-0.409,0.141,-1.08,-0.712,0.485,-0.644 (inactive)
C=C[C@H](C)[C@@H](OC(=O)Nc1ccc(OC)cc1)c1ccc(O)c2ccccc12,-0.964,-0.734 (inactive),-0.118,-0.167,0.742,0.832,0.152,0.357,0.257,-0.365,0.965,0.0812,-0.603,-0.95,0.999,0.0495,-1.64,1.04,-0.235,-5.17 (inactive)
CCCC[C@@H]1C[C@H]1[C@@H](NC(=O)c1cccs1)c1ccc(-c2ccccc2)cc1,0.1,-0.252 (inactive),0.206,-0.14,0.254,0.874,-0.202,0.393,0.0355,0.432,0.433,0.852,0.0412,0.149,0.552,-0.292,0.319,0.361,0.849,1.65 (inactive)
CC(C)C[C@@H]1NC(=O)[C@H](C(C)C)NC(=O)[C@@]23C(=O)N[C@@H](Cc4ccccc4)C2[C@H](C)[C@@]2(C)O[C@H]2C3/C=C/CC/C=C/CNC1=O (stereo not given in full),0.371,0.131 (inactive),0.0694,-0.126,0.532,1.28,-0.0375,1.29,0.806,0.271,0.65,0.466,0.262,0.972,1.29,1.53,0.276,1.15,0.229,-0.219 (inactive)
CN1C(=O)C2C=CC(C(O)c3ccco3)N(Nc3ccccc3)C2C1=O (stereo not given),-0.152,0.472 (inactive),0.0974,-0.0267,0.803,-0.039,0.574,0.68,0.685,0.477,1.72,0.103,-0.0653,0.822,0.861,0.33,0.207,0.332,0.594,0.0206 (inactive)
